# Shown are actives, neighbours in structure and some others; about 1.3% of the full set was active somewhere.
# TrxR1 inh: rat TrxR1 inhibition; O89049; actives 1% (n = 390,000); recombinant rTrxR1, NADPH fluorescence consumption, selenite substrate; Potency, µM (doses to about 114 µM), for the others: at the highest dose activity change, negative = inhibition, hits mostly inhibitors; further: potency means the concentration at half of the fitted maximal effect; nearly all actives have a fitted effect of over 65% in size
#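 Rat TrxR1 (90 nM in the dispensed reagent) was pre-reduced with 400 uM NADPH for 5 min at room temperature, then incubated with compound for 15 min. After 400 uM selenite was added, NADPH fluorescence (Ex 340/Em 450 nm) was followed for 8 min.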
# Giardia kill: Giardia lamblia killing. Giardia lamblia trophozoite viability. activity change, % at 7.66 µM, hits read low. actives 0.15% (n = 340,000); in the data active means activity change below about -80%; inconclusive means between about -30% and that limit;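 further: parasites exposed to compound for two days anaerobically before the ATP read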
#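 Giardia trophozoites, 100 cells per well, were exposed to compounds for 48 hrs at 37 deg C under anaerobic conditions; viability was then read as ATP content by bioluminescence after 15-30 min at room temperature.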
# TrxR1 substrate: rat thioredoxin reductase 1 substrate activity; O89049; purified TrxR1 substrate turnover, NADPH consumption readout; Potency, µM (doses to about 114 µM), without a hit: at the highest dose activity change, negative = substrate turnover; actives 0.01% (n = 390,000); AID 588456; further: potency means the concentration at half of the fitted maximal effect; nearly all actives have a fitted effect of over 50% in size
#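 Rat TrxR1, dispensed at 90 nM, was prereduced with 400 uM NADPH (final) for 5 min at ~22 deg C, then incubated with compound 15 min before 400 uM selenite. A first-read NADPH fluorescence drop versus no-compound background flagged substrates.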
# GCN5L2 inh: blocks human GCN5L2 histone acetyltransferase; Q92830; GCN5L2 HAT assay, ThioGlo1 CoA-SH fluorescence; Potency, µM (doses to about 58.9 µM), without a hit: at the top dose activity change, negative = inhibition, usual class: inhibitors; actives 0.21% (n = 390,000); AID 504327; further: potency means the concentration at half of the fitted maximal effect
# Target sequence (Q92830 whole entry, looked up): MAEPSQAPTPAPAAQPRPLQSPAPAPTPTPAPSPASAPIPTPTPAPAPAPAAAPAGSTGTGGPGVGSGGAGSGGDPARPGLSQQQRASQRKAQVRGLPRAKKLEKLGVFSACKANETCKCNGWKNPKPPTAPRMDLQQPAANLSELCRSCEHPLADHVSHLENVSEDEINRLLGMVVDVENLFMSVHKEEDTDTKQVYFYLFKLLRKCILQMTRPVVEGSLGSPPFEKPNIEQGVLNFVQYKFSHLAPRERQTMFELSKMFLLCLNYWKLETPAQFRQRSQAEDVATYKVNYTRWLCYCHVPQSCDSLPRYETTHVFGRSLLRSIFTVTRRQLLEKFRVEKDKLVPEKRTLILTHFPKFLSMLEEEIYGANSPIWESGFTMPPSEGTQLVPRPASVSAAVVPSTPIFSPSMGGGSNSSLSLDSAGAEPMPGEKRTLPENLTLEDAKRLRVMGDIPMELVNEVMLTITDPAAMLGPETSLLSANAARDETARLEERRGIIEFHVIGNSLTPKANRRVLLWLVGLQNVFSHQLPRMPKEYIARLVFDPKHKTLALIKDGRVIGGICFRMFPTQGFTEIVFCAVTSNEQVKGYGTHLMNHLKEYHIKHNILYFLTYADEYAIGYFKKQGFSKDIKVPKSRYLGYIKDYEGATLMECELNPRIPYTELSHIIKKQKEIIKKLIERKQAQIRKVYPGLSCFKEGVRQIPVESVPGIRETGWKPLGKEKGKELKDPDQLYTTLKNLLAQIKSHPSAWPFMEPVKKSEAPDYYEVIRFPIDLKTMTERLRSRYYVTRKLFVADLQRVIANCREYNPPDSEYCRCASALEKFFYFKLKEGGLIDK
#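 Free CoA generated was detected with ThioGlo1 (50uM) fluorescence at Ex340nm/Em540nm, read immediately and after 20 min at room temperature. Enzyme, 20 nM in HEPES pH 7.5 buffer, saw compounds 15 min before adding 75uM H3(1-25) peptide and 70uM acetyl-CoA.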
# Pin1 inhibitor: inhibitors of human Pin1; actives 0.009% (n = 390,000); Potency, µM (highest dose often 115 µM), inactives show top-dose activity, negative = inhibition, actives largely listed as inhibitors; Q13526; Pin1 FP peptide displacement, HiFluor488, 10 min; active means well fitted inhibition curve with a large enough effect in the polarisation, with a control signal flat, not every such curve was filed as active; inconclusive means small, poorly fitted or top-dose-only effect, or effect the other way, or a change in a side signal; inactive means no such curve, though single readings can be large or run the other way; the % refers to the polarisation; further: potency means the concentration at half of the fitted maximal effect
# GALK inh: inhibitors of human galactokinase. P51570. Purified GALK, Kinase-Glo residual ATP luminescence. Potency, µM (titrated, usually from 57.5 µM), without a hit: at the highest dose activity change, negative = inhibition, hits mostly inhibitors. actives 0.007% (n = 270,000); further: potency means the concentration at half of the fitted maximal effect
#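 Quantitative HTS: GALK 5 nM, ATP 35 uM, galactose 100 uM, 1 h room temperature, then luciferase-based ATP detection.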
# The depositor's hits bear a star; u = inconclusive; x = no result shown; [ ] = dose if it differs, or a comment. Unless noted, the call rests on the fitted dose curve; in most records, active means well fitted curve in the direction sought with a large enough effect; inconclusive means small, poorly fitted or top-dose-only effect, or another doubt; inactive means no such curve, though single readings can be large; an effect the other way counts as inactive or inconclusive. On the % scale 0 is the no-effect control and ±100 the full control effect.
SMILES,TrxR1 inh,Giardia kill,TrxR1 substrate,GCN5L2 inh,Pin1 inhibitor,GALK inh
CCNc1nc(NC(C)(C)C)nc(SC)n1,26%,-15,2%,x,-8%,x
CCOC(=O)c1c(/N=C/C2C(=O)NC(=S)NC2=O)sc2c1CCC2,18µM*,-4,-4%[57.1 µM],0%,u,-1%
O=C1NC(=S)NC(=O)C1=Cc1ccc(Br)s1,4.5µM*,-9,2%,u,-3%,3%
COC(=O)[C@@H]1C[C@H]1[C@@H](NP(=O)(c1ccccc1)c1ccccc1)c1ccccc1,16µM*,-21,0%,-6%,-5%,x
O=C1/C(=C/c2ccccc2)C[C@@]2(O)[C@H]3Cc4ccc(O)c5c4[C@@]2(CCN3CC2CC2)C1O5 (some centres undefined),35µM*,-18,-1%,-5%,-2%,x
CNC(=O)Oc1cccc(-c2cn3cc(OC(=O)NC)ccc3n2)c1,u,-8,55%,1%,u,4%
CCCOc1ccc(C(C)=O)cc1Cc1c(O)[nH]c(=S)[nH]c1=O,-1%[57.1 µM],7,-6%[57.1 µM],u,-8%,7%
CN1C(=O)[C@]23CC4=CC=C[C@H](O)[C@H]4N2C(=O)[C@@]1(CO)SS3,x,x,x,-12%,x,x
CCNN,x,x,x,-24%,x,x
CC(=O)O[C@@H]1[C@@H](O)C2OC3C=C(C)C(=O)[C@@H](O)[C@]3(CO)C1(C)C21CO1 (some centres undefined),x,x,x,1%,x,x
CNC(=O)Oc1ccc(-c2cn3cc(Cl)ccc3n2)cc1,22µM*,-86*,39%,-4%,0%,0%
COP(=S)(OC)Oc1nc(Cl)c(Cl)cc1Cl,x,x,x,20µM*,x,x
COc1cc(/C=C2\C(=O)NC(=O)N(c3ccccc3)C2=O)cc(OC)c1OC,u,11,12%[57.1 µM],-26%,-2%,-4%
CC1CN1P(=O)(Oc1ccc2ccccc2c1)N1CC1C (centres undefined),11%,11,7%,x,-16%,x
COc1ccc(N2C(=O)/C(=C/c3ccc(C)o3)C(=O)NC2=S)c(OC)c1,14µM*,-7,-2%,-27%,u,2%
COc1cccc(C(=O)c2cn(CC(=O)Nc3cc(Cl)c(OC)cc3OC)c3nc(C)ccc3c2=O)c1,0%[57.1 µM],x,-5%[57.1 µM],-2%,u,x
COC(=O)COc1ccc(/C=C2\C(=O)NC(=S)N(c3ccc(C)cc3)C2=O)cc1OC,4µM*,-28,0%,-13%,u,8%
N#Cc1c(/N=C/C2C(=O)NC(=S)NC2=O)sc2c1CCCC2,22µM*,28,-5%,-1%,u,0%
CCOc1ccccc1N1C(=O)NC(=O)/C(=C/c2ccc3c4c(cccc24)CC3)C1=O,22µM*,-18,87%,-19%,u,1%
CCCC[N+]12CCC(CC1)C(C(=O)c1cccs1)C2 (centres undefined),-7%[57.1 µM],-3,-3%,3%,-1%,-1%
CCOC(=O)c1cc(C)sc1/N=C/C1C(=O)NC(=S)NC1=O,0.71µM*,9,-5%[57.1 µM],-7%,17%,13%
Cc1cccc(N2C(=O)/C(=C/c3ccc(N4CCN(C)CC4)o3)C(=O)NC2=S)c1C,u,-5,-14%,0%,u,x
COc1ccc(N2C(=O)/C(=C/c3ccc(OC)c(OC)c3)C(=O)NC2=S)cc1,13µM*,7,0%,-16%,1%,1%
O=C1NC(=O)N(c2cccc(Br)c2)C(=O)/C1=C/c1ccsc1,45µM*,2,4%,-17%,u,6%
NC1CCCC[C@H]1N (some centres undefined),x,x,x,4%,x,x
SMILES,TrxR1 inh,Giardia kill,TrxR1 substrate,GCN5L2 inh,Pin1 inhibitor,GALK inh
CCOC(=O)c1c(/N=C/C2C(=O)NC(=S)NC2=O)sc(C)c1C,x,x,x,-1%,x,6%
CCOC(=O)COc1ccc(/C=C2\C(=O)NC(=S)N(c3ccc(OC)cc3)C2=O)cc1OC,3.2µM*,-10,-1%,-5%,-17%,0%
CCOc1ccc(NC(=O)c2cc3c(C)nn(-c4ccccc4)c3s2)cc1,43%,x,36%,2%,5%,x
CCNc1nc(Cl)nc(NCC)n1,x,x,x,28µM*,x,x
O=c1[nH]sc2cc(F)ccc12,39%[57.1 µM],u,-16%,4.5µM*,-14%,4%
Cc1cccc(N2C(=O)NC(=O)/C(=C\c3cc(C)n(-c4sc5c(c4C#N)CCCC5)c3C)C2=O)c1C,-7%[57.1 µM],5,9%[57.1 µM],-8%,u,-5%
COc1cc(/C=C2/C(=O)NC(=O)N(c3ccc(C)cc3)C2=O)cc(OC)c1OC,u,13,9%,0%,3%,5%
CCOc1ccc(C(C)=O)cc1Cc1c(O)[nH]c(=S)[nH]c1=O,-11%,-26,-3%,14µM*,-10%,7%
CC1=CC(=O)NP(=O)(Oc2ccc3ccccc3c2)N1 (centres undefined),u,5,-8%,32µM*,2%,4%
Cc1cc(SCc2sc(-c3ccc(C(F)(F)F)c(F)c3)nc2C)ccc1OCC(=O)O,x,x,x,32µM*,x,x
CN1C(=O)/C(=C\c2ccc(Br)s2)C(=O)NC1=S,3.2µM*,-13,-5%,-28%,34%,6%
C=C1[C@@H]2C[C@]3(C(CC2=O)[C@]24C5C[C@H]3[C@H]2N(CC)C[C@]5(C)CC[C@@H]4O)[C@@H]1O (some centres undefined),x,x,x,-1%,x,x
CN1C(=O)NC(c2cccc(O)c2)C(C(=O)c2cccs2)C1(O)C(F)(F)F (centres undefined),32µM*,-2,-5%,-4%,3%,-1%
CCN(CC)CCCCN1c2ccccc2Oc2ccc(Cl)cc21,x,x,x,0%,x,x
COC(=O)[C@H]1C[C@@H]1[C@H](NP(=O)(c1ccccc1)c1ccccc1)c1ccccc1,13%[57.1 µM],6,5%,3%,-15%,x
CC[N+](CC)(CC)CCOc1cccc(OCC[N+](CC)(CC)CC)c1OCC[N+](CC)(CC)CC,11%[57.1 µM],0,u,13µM*,-13%,x
C/C=C1/C[N@@+]2(C)CC[C@]34C(=C(C=O)[C@H]1C[C@H]32)Nc1ccccc14,x,x,x,-12%,x,x
NCCCCC(NC(CCc1ccccc1)C(=O)O)C(=O)N1CCCC1C(=O)O (centres undefined),x,x,x,15%,x,x
O=[N+]([O-])c1ccc(Sc2nc3ccccc3o2)c([N+](=O)[O-])c1,0.63µM*,9,4%,-9%,3%,-2%
O=C1CC[C@]2(O)C3Cc4ccc(O)c5c4C2(CCN3CC2CC2)C1O5 (some centres undefined),x,x,x,10%,x,x
O[C@@H]1[C@@H]2O[P@@](O)(=S)OC[C@H]2O[C@H]1n1cnc2cc(Cl)c(Cl)cc21,x,x,x,-4%,x,x

# Assay outcomes deposited in PubChem BioAssay by National Center for Advancing Translational Sciences (NCATS).
